# According to PubChem BioAssay (EPA / NIEHS):
# Active and inactive are the calls of the source. Rule for the calls: active = hit-call score of the fitted dose curve at least 0.9, where 1 is the maximum; inactive = score below 0.9.
# Read-out: Actin alpha 1 (ACTA1), ACTA1 (gene 58)
# Assay: BSK_MyoF_ACTA1: BioMAP Diversity Plus: MyoF Assay for Actin alpha 1 (ACTA1) Biomarker Activity (AID 2284244)
# Details: primary human lung fibroblasts
# How it was run: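 alpha-SMA levels read by ELISA against DMSO baseline, 24 h post-dose, in primary human lung fibroblasts. Parallel cultures stained with 0.1% SRB after 10% TCA fixation (560 nm) to flag overt cytotoxicity.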
Compound,outcome,AC50
CC(C)(C)c1cccc(O)c1,inactive,–
CCOC(=O)CCCCCCCCC(=O)OCC,inactive,–
c1ccc(Sc2ccccc2)cc1,–,30.8 µM (active)
C=CC(=O)OCC(CO)(COC(=O)C=C)COC(=O)C=C,–,1.39 µM (active)
OCCN1CCOCC1,inactive,–
CC(=O)CCC=C(C)CCC=C(C)C,inactive,–
CCCCCCCCCCCCS,–,18.6 µM (active)
CCCCCCCCCC(=O)OCC,–,26.9 µM (active)
CCC(=O)OCC=Cc1ccccc1,inactive,–
CCOC(=O)C=Cc1ccccc1,inactive,–
CC(=O)OCC=C(C)CCC=C(C)CCC=C(C)C,inactive,–
NC(=O)c1c(Cl)cccc1Cl,inactive,–
Nc1ccc(N)c([N+](=O)[O-])c1,inactive,–
CC1=CC(C)C(C=O)C(C)C1 (centres undefined) (tested in a mixture with another compound),inactive,–
